# HCMV UL50-53 inh – inhibitors of HCMV UL50-UL53 interaction, biochemical, HTRF | HCMV UL50-UL53 nuclear egress complex (human cytomegalovirus) | normalized percent inhibition | inhibition, % (test concentration not listed) | hit rate 0.15% among 190,000 | AID 1918969, 2023; in the data active = inhibition above about 27%, passing the limit was not always enough
# Sa growth inh – S. aureus growth inhibition at 42 and 30 °C, primary screen, LtaS inhibitor project, RN4220, two temperatures. OD600, 20 h, 42 °C; hits give low values. relative growth, % (test concentration not listed). hit rate 0.53% among 170,000. AID 720641, 2013;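 active = relative growth at most 50% at the other temperature and 20+ points below 30 °C, or under 10% at both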
# Sa helicase inh – inhibitors of S. aureus replicative helicase, primary screen, biochemical, fluorescence unwinding readout | hit rate 0.05% among 120,000 | inhibition, % (test concentration not listed) | replicative DNA helicase (DnaC/DnaB), Staphylococcus aureus | purified S. aureus helicase, fluorescence unwinding assay | AID 485395, 2010; in the data active = inhibition above about 25%, passing the limit was not always enough;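 note: 0% = mean of negative control wells and 100% = mean of positive control wells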
# * = called active by the depositor; x = no result given. The entries come from a sample that favours hits as a whole.
SMILES,HCMV UL50-53 inh,Sa growth inh,Sa helicase inh
Cc1nc(-c2ccc3ccccc3c2)cs1,-34,x,-23
CCOC(=O)C1=C(C)N=c2s/c(=C\c3ccc(OC)cc3)c(=O)n2C1c1cc(OC)ccc1OC (centres undefined),-16,x,x
O=S(=O)(c1ccc2c(c1)CCCN2)N1CCCCC1,-33,101,-12
CN(C1CCCCC1)S(=O)(=O)c1ccc(C(=O)Nc2ccccc2)cc1,2,x,13
Cc1nc2ccn(Cc3cccnc3)c(=O)c2cc1C(=O)NCc1ccc(Br)cc1,-27,x,x
CC(=O)N1c2ccc(S(=O)(=O)NC(Cc3ccccc3)C(=O)N3CCCCC3)cc2CC1C (centres undefined),-34,91,-25
CN1/C(=C/C=C/c2oc3ccccc3[n+]2C)Oc2ccccc21,x,-1.0*,-98
FC(F)(F)c1cc(-c2ccccc2)nc(N2CCCC2)n1,x,102,3
O=C(c1ccc(Nc2nn3c(=O)c4ccccc4nc3s2)cc1)N1CCc2ccccc2C1,56*,x,x
COc1cc(OC)cc(-c2nnc(NC(=O)c3ccc(S(=O)(=O)N4COCC4(C)C)cc3)o2)c1,6,1.0*,9
CCc1c(C)sc2c1CCN(C(=O)Nc1ccccc1C(=O)OC)C2c1ccccc1 (centres undefined),-2,x,x
O=C(CSc1nn2cnnc2s1)N1CCCC1,-8,95,4
CN(Cc1coc(-c2ccccc2)n1)Cc1coc(-c2ccccc2)n1,-7,-1.3*,-23
CCCC1C2CN(Cc3ccccc3)CC=C2C(C#N)=C(N)C1(C#N)C#N (centres undefined),-43,102,-17
CCCCc1oc2ccccc2c1C(=O)c1ccc(O)cc1,x,32,4
Cc1cccc(C(=O)Nc2nc3c(s2)CCCC3)c1,-2,83,x
CC(C)(C)c1cn(CC2CCCN(C(=O)c3cn4cccnc4n3)C2)nn1 (centres undefined),-15,x,x
CCOC(=O)C(C#N)c1ccccn1 (centres undefined),0,107,x
CC(=O)/C=C1\C(=O)N(C)c2ccccc21,9,x,x
Cc1ccc2c(c1)-c1c(cnn1CC(=O)NCCCN(Cc1ccccc1)C(C)C)CO2,-30,x,x
CC(C)(C)C(=O)CSc1nc(N)c(C#N)c(-c2cccs2)c1C#N,60*,93,3
Cc1cccc(OC(=O)c2cc(-c3ccc4c(c3)OCCO4)on2)c1,12,1.8*,x
CCOc1cccc(OCC)c2c(C)[n+](C)c(C)c1-2,x,123,58*
CC(NC(=O)Nc1cccc2ccccc12)C1CCCO1 (centres undefined),-38,110,-4
COc1ccc(C(=O)NCC(c2ccc3c(c2)OCO3)N2CCOCC2)cc1 (centres undefined),x,85,x
SMILES,HCMV UL50-53 inh,Sa growth inh,Sa helicase inh
CCN1C(C(=O)c2ccccc2)=C(OC(=O)c2ccc(Cl)cc2)c2ccccc2S1(=O)=O,-10,53,x
Cc1cc2nc3ccc(=[N+](C)C)cc-3sc2cc1N,-333,209,132*
OC(CNCc1ccccc1)Cn1c2ccc(Cl)cc2c2cc(Cl)ccc21 (centres undefined),x,-0.9*,-2
N#C/C(=C\c1ccc2c(c1)OCO2)c1ccccc1,-17,110,3
Oc1c(Cl)cc(Cl)c2cccnc12,-32,65,x
Fc1ccc(Nc2nc3nonc3nc2Nc2ccccc2F)cc1,-40,-0.6*,17
Cc1c2oc3c(C)ccc(C(=O)NC4C(=O)NC(C(C)C)C(=O)N5CCCC5C(=O)N(C)CC(=O)N(C)C(C(C)C)C(=O)OC4C)c3nc-2c(C(=O)NC2C(=O)NC(C(C)C)C(=O)N3CCCC3C(=O)N(C)CC(=O)N(C)C(C(C)C)C(=O)OC2C)c(N)c1=O (centres undefined),-35,x,x
COc1ccc(CNC(=O)c2cccc(C3CCCN(C(=O)NC(C)C)C3)c2)cc1 (centres undefined),-9,x,x
Cc1ccc(-c2cc(C(F)F)nc(NCc3ccco3)n2)cc1,-6,106,19
COc1cc(/C=C(\C#N)C(=O)NC2CCCCC2)cc(OC)c1O,-41,108,-52
CN1c2cc(Cl)ccc2-c2nc(SCC(=O)Nc3nccs3)ncc2S1(=O)=O,36*,x,x
O=C(Nc1ccccc1)Nc1cccc2ccccc12,-15,99,8
CCc1ccc(OCC(=O)c2c(O)c3ccccc3oc2=O)cc1,-32,4.4*,32
CC(C)C(=O)Nc1cccc2nsnc12,-77,1.2*,-2
O=C(Oc1c(Cl)cc(Cl)c2cccnc12)c1ccco1,-48,1.7*,32
CN(Cc1ccccc1)S(=O)(=O)c1ccc(C(=O)Nc2nnc(-c3ccco3)o2)cc1,-38,83,4
CC(C)N(C(=O)NC(=O)Nc1ccc(C=C(C#N)C#N)cc1)S(C)(=O)=O,-42,99,-10
Cc1cc(Nc2ccc(Cl)cc2C)nc(-n2nc(C)cc2C)n1,x,18,x
Cc1ccc(CNC(=O)c2cccc(Cn3cc(Cl)cn3)c2)cc1,-3,90,5
N#CCc1nc(-c2ccc(Br)cc2)cs1,10,100,-1
c1cc2c(cc1C1CCCCC1)c1c3n2CCN=C3CCC1,x,-2.0*,1
CS(=O)(=O)c1ccc(C(=O)OCc2cn3cc(Cl)ccc3n2)cc1,-22,77,9
O=S(=O)(c1cccc(-c2nnc(SCc3cn4ccsc4n3)n2-c2ccccc2)c1)N1CCCC1,-21,92,-13
Cc1sc2nc[nH]c(=O)c2c1-c1ccccc1,4,x,-4
Cc1ccc(S(=O)(=O)C(=O)Nc2cccc3nsnc23)cc1,-43,124,-4
SMILES,HCMV UL50-53 inh,Sa growth inh,Sa helicase inh
CCc1ccc(NC(=O)N2CC3CCCN3c3ccccc32)cc1 (centres undefined),7,x,x
O=C(COC(=O)c1ccccc1C(=O)c1ccccc1)NC1CCCCC1,-2,82,23
O=C(CN1C(=O)COc2ccc(Cl)cc21)Nc1cccc(CCc2nc3ccccc3[nH]2)c1,-21,x,x
O=c1c(=NNc2nn[nH]n2)c(=O)c2ccccc12,-12,1.4*,11
Cc1sc(C)c(S(=O)(=O)NCc2ccc(Cl)cc2)c1-c1ccno1,-29,x,x
Cc1ccc(-n2c(SCC(=O)c3ccc(C#N)cc3)nc3ccccc32)cc1,-29,96,5
O=C(CSc1nc2c(sc3ncccc32)c(=O)n1Cc1ccc(F)cc1)Nc1ccc(F)c(F)c1,64*,x,x
CCc1nnc(NS(=O)(=O)c2ccc(N)cc2)s1,-4,9.7*,3
Cc1ccc(N2C(=O)CN(CCc3ccccc3)[C@H]3CS(=O)(=O)C[C@H]32)cc1C,7,x,x
O=C(O)Cc1coc(-c2ccc(F)cc2)n1,-1,78,-19
COC(=O)CSc1nc(N)c(C#N)c(-c2ccccc2)c1C#N,33,92,12
Cc1ccc(NC(=O)C(C)Sc2nnc(C3CCCCC3)n2C)cc1 (centres undefined),8,88,2
O=S(=O)(CCC(F)(Br)C(F)(F)Br)c1ccccc1 (centres undefined),-13,x,x
Cn1ccnc1SC(=O)N1c2ccccc2Sc2ccccc21,-2,118,2
Cc1cc(=O)oc2c3c(ccc12)OCN(C(C)(C)C)C3,-30,86,28
Cc1ccc(-c2cc(C(F)F)nc(S(C)(=O)=O)n2)cc1,-18,36*,3
O=C(/C=C(\O)c1ccc(Br)cc1)C(=O)Nc1ccccc1,35,45,x
Cc1c(CN(C)C)c2c(n1C)C(=O)c1ccc(Br)cc1-2,-82,87,64*
CCn1c(=N)n(CC(=O)c2ccc(-c3ccccc3)cc2)c2ccccc21,1,24,-29
CC(=O)Nc1nonc1NC(C)=O,-9,100,3
Cc1ccc(NC(=O)COC(=O)c2nc(Cl)ccc2Cl)cc1,-1,76,-17
CCc1ccc(Nc2c3c(nc4ccccc24)CCCC3)cc1,x,79,7

# Screening results from PubChem BioAssay.
